USP30 inh – blocks human USP30 ubiquitin-rhodamine cleavage | 47,000 tested, 5.3% active | purified USP30, Ub-rhodamine cleavage fluorescence | inhibition, % at 25 µM | Q70CQ3
Target sequence (Q70CQ3 whole entry, looked up): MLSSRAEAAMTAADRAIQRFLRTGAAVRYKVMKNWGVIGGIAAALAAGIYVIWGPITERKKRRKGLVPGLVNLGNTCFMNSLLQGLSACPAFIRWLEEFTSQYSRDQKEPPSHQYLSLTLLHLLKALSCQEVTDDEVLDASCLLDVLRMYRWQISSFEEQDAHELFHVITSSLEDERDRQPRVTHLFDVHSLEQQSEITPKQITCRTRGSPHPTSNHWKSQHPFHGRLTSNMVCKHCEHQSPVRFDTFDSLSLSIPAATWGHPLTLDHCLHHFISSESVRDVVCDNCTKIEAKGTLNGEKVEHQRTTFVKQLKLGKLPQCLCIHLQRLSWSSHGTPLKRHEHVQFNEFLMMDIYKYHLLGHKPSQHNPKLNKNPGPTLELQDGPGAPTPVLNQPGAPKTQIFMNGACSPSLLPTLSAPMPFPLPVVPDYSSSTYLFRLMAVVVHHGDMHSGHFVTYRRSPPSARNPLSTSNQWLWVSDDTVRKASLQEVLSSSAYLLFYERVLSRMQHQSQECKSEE
USP17 block – blocks human USP17 ubiquitin-rhodamine cleavage. purified USP17, Ub-rhodamine cleavage fluorescence, 3 h. inhibition, % at 50 µM. 47,000 tested, 6.5% active. AID 1645855
USP28 block – blocks human USP28 ubiquitin-rhodamine cleavage; inhibition, % at 25 µM; 47,000 tested, 3% active; Q96RU2; purified USP28, Ub-rhodamine cleavage fluorescence, 30 min
Active calls of the source: *; i = inactive; · = no result shown. Sampled rows, rich in hits. Any-hit rate of the full collection: about 11%. Cut-off read from the data, not from the text of the source: active = inhibition above about 30%; inactive = the rest.

SMILES	USP30 inh	USP17 block	USP28 block
Cc1noc(-c2cccnc2-n2ncc(C(=O)NCc3ccc(F)cc3)c2C)n1	6	3	16
CCOC(=O)N1CCN(C(=O)c2ccc(CNS(=O)(=O)c3ccc(NC(C)=O)cc3)cc2)CC1	23	17	10
Cc1ccccc1C(C)NC(=O)c1cccc2ncccc12 (configuration not stated)	-79	-25	-24
c1ccc(-c2cc(NC3CC3)nc(-c3ccncc3)n2)cc1	-66	-8	-5
O=C(Nc1cccc2ccccc12)N1CCC(c2nc3c(nnn3Cc3ccc(F)cc3)c(=O)[nH]2)CC1	36*	91*	38*
O=C(NCCN1CCOCC1)c1[nH]nc2c1CCc1ccccc1-2	-1	-3	17
COc1cc(C(=O)NCC(c2ccsc2)N2CCN(C)CC2)cc(OC)c1OC (configuration not stated)	24	17	15
COc1ccccc1-c1cc(CNCCN)n(Cc2ccc3ccccc3c2)n1	44*	-13	30*
COc1ccc(NC(=O)c2ccc(N3C(=O)N4CCc5c([nH]c6ccc(OC)cc56)[C@@]4(C)C3=O)cc2)cc1	18	23	17
Cn1c(SCC(=O)N2CCCCC2)nnc1-c1ccc2c(c1)OCCO2	25	14	6
COc1cccc(Cn2c(=O)n(-c3cccc(Cl)c3)c(=O)c3c2c2cc(OC)ccc2n3C)c1	22	7	5
Cc1nc(C(=O)Nc2cccc(Cl)c2Cl)nn1-c1cc(Cl)cc(Cl)c1	24	71*	10
Cc1cc(NC(=O)Cn2c(C)cc(-c3nnc(C4CC4)o3)c2C)ccc1F	44*	35*	30
COc1ccc(/C=C/C(=O)NCC(=O)N2CCC(N(C)C3CCCC3)CC2)cc1	-15	-8	-10
Cc1cc(C)n(CC(=O)NCc2cccc(Cl)c2)c1-c1nc(C2CC2)no1	0	19	12
CCN(CC)c1nc(F)c2c(c1F)S(=O)(=O)CCN2Cc1cccnc1	8	58*	8
O=C(c1nc2c(s1)CCCN2C(=O)c1ccncc1)N1CCCC1	9	-4	-4
Cc1cc2nc(Oc3cccc(Cl)c3)c3ccccc3n2n1	-3	62*	-11
O=C(Cn1ccc2ccccc21)NCC1CCCO1 (configuration not stated)	25	8	10
Cc1ccc(CN2CN(C3CCN(C(=O)c4cc(C)[nH]n4)CC3)CC2=O)cc1	-4	-6	0
Cc1c(C(=O)Nc2cccc(C(F)(F)F)c2)cnn1-c1ccccn1	24	55*	14
Cc1ccc(-n2c3c(c(=O)[nH]c2=O)CN(CCc2ccccc2)CN3)cc1	14	1	4
COc1cccc(OCCCn2c(CN(C)C(=O)c3ccco3)nc3ccccc32)c1	-20	-2	-7
Cc1cn[nH]c1CC1CCCN(C(=O)c2noc3c2CCCC3)C1 (configuration not stated)	2	1	0
O=C(COc1cccc(-n2cnnn2)c1)Nc1ccc2c(c1)CCC2	22	4	18
SMILES	USP30 inh	USP17 block	USP28 block
Cc1cc(NC(=O)COc2ccc3oc4c(c3c2)CCCC4)n(-c2ccccc2)n1	·	73*	·
Cc1ccc(-c2nc(N3CCCC(O)C3)ncc2-c2cnccn2)s1 (configuration not stated)	-139	73*	-24
O=C(Cc1c[nH]c2ccccc12)Nc1nc2ccccc2s1	-8	5	64*
COc1ccc(-c2cc3c(=O)n(CC(=O)Nc4ccccc4Cl)ccn3n2)cc1	6	55*	10
CCc1ccc(OCC(=O)NCc2csc(-c3ccc(OC)cc3)n2)cc1	-3	-14	0
Cc1ccc(N2CCN(C3=NC(C(=O)Nc4ccccc4)CC(=O)N3)CC2)cc1 (configuration not stated)	28	20	12
Cc1sc2ncnc(NS(=O)(=O)c3ccc4c(c3)OCCO4)c2c1C	-82	-1	-20
CCOc1ccc2[nH]c(=O)c(CN(C(=O)c3cccs3)C3CCCC3)cc2c1	7	66*	-8
Cc1ccccc1CNCc1c(C(=O)O)c(C)n(-c2ccccc2)c1C	-39	3	-3
CCN1C[C@H]2CCN(Cc3cccnc3)CC[C@H]2S1(=O)=O	-60	-13	-21
Cc1ccc2c(c1)c(=O)cc(C(F)(F)F)n2C[C@H]1CCCN1C(=O)C1CC1	41*	-2	14
Cc1ccc(NC(=O)C2CCCN(c3cnccn3)C2)cc1 (configuration not stated)	2	1	-4
COc1cc(=O)[nH]c(SCC(=O)Nc2cccc(C)c2)n1	-15	-16	-2
Cc1ccc(NC(=O)c2c(C)sc3c(=O)n(C(C)C)cnc23)c(C)c1	-51	-9	0
CC(O)C(O)/C=C/c1cccc(O)c1C=O (configuration not stated)	-27	-13	-17
COc1ccc2c(c1)CCc1c-2n[nH]c1C(=O)NCCN1CCOCC1	3	10	5
CCN1C[C@@]23CN(C(=O)c4ccccn4)C[C@@H](C[C@@H]2S1(=O)=O)O3	7	-1	-8
Cc1cc(C)cc(Nc2nc3ccncc3n(Cc3ccccc3)c2=O)c1	17	23	-11
COc1ccc(N2CCN(C3=NC(CC(=O)Nc4ccccc4)C(=O)N3)CC2)cc1 (configuration not stated)	25	36*	15
COc1ccccc1CNC(=O)C1CCCN(c2nc3c(C)cc(C)cc3s2)C1 (configuration not stated)	6	-3	-14
CCOC(=O)c1cnn(-c2ccc(C(=O)Nc3ccc(C)c(Cl)c3)cc2)c1N	15	62*	13
COc1ccc(-c2nc(-c3cn(-c4ccccc4)nn3)no2)c(OC)c1	94*	71*	54*
Cc1ccc2c(c1)[C@]1(C(=O)N2)[C@@H](C(=O)c2ccccc2)[C@]2(C(=O)Nc3ccccc32)[C@@H]2CCCN21	-3	52*	0
Cc1c(-c2ccccc2)nn2c1NC(=O)CC2C(=O)Nc1ccc2c(c1)OCO2 (configuration not stated)	-16	47*	-2
CS(=O)(=O)n1nc(-c2cccnc2)nc1NCc1cccc(Cl)c1	17	-3	5
Cc1nnc(-c2ccc3ccn(CC(=O)N4CCN(c5ccccc5)CC4)c3c2)o1	50*	93*	24
CC(=O)N1[C@@H](c2ccccc2)C[C@@]2(C)[C@@H](O)[C@@H](O)CCC[C@@H]12	·	10	·
COC[C@H]1CCCN1C(=O)CC[C@H]1CNC(=O)[C@@H]2[C@@H](CCN2C2CCCCC2)N1C	-17	-64	20
COc1cc(OC)c(NC(=O)c2nc3ccccc3nc2N2CCCC2)cc1Cl	i	-141	-238
